Source: PubChem BioAssay (National Center for Advancing Translational Sciences (NCATS))
Only some compounds are listed: those with a hit (about 7.3% of all), similar ones and a draw of the others.
AmpC no deterg: blocks E. coli AmpC beta-lactamase in detergent-free assay. AmpC nitrocefin hydrolysis, absorbance 480 nm, 0.0001% Triton. Potency, µM (series often up to 57.1 µM), inactives show at the top dose activity change, negative = inhibition, hits mostly inhibitors. 330,000 compounds, 0.52% hits. P00811;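 also: potency is read from the fitted curve at half-maximal effect; plate controls were no compound for no effect and no enzyme for full effect; nearly all actives have a fitted effect of over 20% in size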
Target sequence (P00811 whole entry, looked up): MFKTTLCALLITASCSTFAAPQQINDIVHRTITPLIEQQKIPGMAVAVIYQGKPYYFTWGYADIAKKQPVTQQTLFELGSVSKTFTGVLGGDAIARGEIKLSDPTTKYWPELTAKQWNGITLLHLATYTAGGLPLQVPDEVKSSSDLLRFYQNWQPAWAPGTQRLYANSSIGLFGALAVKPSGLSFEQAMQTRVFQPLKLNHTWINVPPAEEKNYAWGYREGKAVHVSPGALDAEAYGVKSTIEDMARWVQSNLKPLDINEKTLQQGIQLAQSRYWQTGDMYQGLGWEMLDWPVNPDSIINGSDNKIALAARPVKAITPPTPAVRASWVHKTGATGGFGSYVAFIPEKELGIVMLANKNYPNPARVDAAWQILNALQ
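AmpC (5.3 nM in the dispensed reagent) in 20 mM phosphate pH 7.0 with 0.01% (detergent screen) or 0.0001% Triton X-100 was preincubated with compounds for 15 min at room temperature. Nitrocefin was then added from an 800 uM solution, and hydrolysis was followed at 480 nm.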
FMDV inh: foot and mouth disease virus antiviral activity | Potency, µM (top dose mostly 57.9 µM), without a hit: at the highest dose activity change, negative = inhibition, usual class: inhibitors | FMDV antiviral cell-based qHTS | AID 1159524 | 410,000 compounds, 1.2% hits; calls by dose curve; tested in HEK293T cells; also: read-out not given here; potency is read from the fitted curve at half-maximal effect; nearly all actives have a fitted effect of over 45% in size
HCV inhibitor: HCV inhibition | Potency, µM (highest dose often 41.8 µM), for inactives: at the highest dose activity change, negative = inhibition, actives largely listed as inhibitors | Huh7.5.1 HCVcc-Cre infection, luciferase reporter, 44 h | 340,000 compounds, 3.4% hits; also: potency is read from the fitted curve at half-maximal effect
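Cells seeded at 1,000/well and cultured 4 h, then compounds added followed by HCVcc-Cre virus (~0.5 moi). After 44 h further culture, luciferase substrate was added, plates held 15 min at room temperature, and luminescence read for 15 sec.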
HCMV antiviral: inhibitors of human cytomegalovirus. HFF cells, HCMV-luciferase reporter, 72 h; stronger effect = lower value. 410,000 compounds, 4.5% hits. AID 1259415. activity change, negative = inhibition, % at 57.5 µM; in the data active = activity change below about -60%; inconclusive = no clear call, values can overlap the other calls; inactive = above about -39%
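After 16 h attachment at 37C, HFF cells received test compound and HCMV-luciferase (1 PFU/cell); reporter luminescence read 72 h later, data normalized against buffer-only and known inhibitor Salinomycin.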
AmpC detergent: blocks E. coli AmpC beta-lactamase in detergent assay | AID 485294 | 370,000 compounds, 0.041% hits | P00811 | Potency, µM (top dose mostly 114 µM), inactives show top-dose activity change, negative = inhibition, most hits filed as inhibitors | AmpC hydrolysis of nitrocefin, absorbance 480 nm, 0.01% Triton;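 also: potency is read from the fitted curve at half-maximal effect; 0% = no-compound wells and -100% = no-enzyme wells; nearly all actives have a fitted effect of over 25% in size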
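AmpC (5.3 nM in the dispensed reagent) in 20 mM phosphate pH 7.0 with 0.01% (detergent screen) or 0.0001% Triton X-100 was preincubated with compounds for 15 min at room temperature. Nitrocefin was then added from an 800 uM solution, and hydrolysis was followed at 480 nm.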
Starred values were filed as active, the others as inactive; ? = inconclusive; . = no result shown; ! = a repeat was not active. Unless noted, calls follow the shape of the dose curve; as a rule, active = well fitted curve in the direction sought with a large enough effect; inconclusive = small, poorly fitted or top-dose-only effect, or another doubt; inactive = no such curve, though single readings can be large; an effect the other way counts as inactive or inconclusive. Unless noted, % is scaled to controls: 0 for no effect and ±100 for the full control effect.

SMILES | AmpC no deterg | FMDV inh | HCV inhibitor | HCMV antiviral | AmpC detergent
Cc1cc(-n2c(C)cc(C(=O)COc3ccccc3[N+](=O)[O-])c2C)no1 | -24% | 38% | -27% | 13 | 7%
O=C(NCc1cccnc1)c1ccccc1NS(=O)(=O)c1ccc(Br)cc1 | -19% | 8% | 5% | -17 | .
Cc1onc(-c2ccccc2)c1C(=O)NC(=S)NNC(=O)c1ccncc1 | -28% | 1% | ? | 4 | -3%
COc1ccc(S(=O)(=O)c2c(C(=O)c3ccc(C)c(C)c3)cnc3ccc(F)cc23)cc1 | . | ? | . | -39 | 14%
C=CC(=O)N=c1sc2ccccc2n1-c1ccccc1 | -12% | ? | 11µM* | 47 | 5%
Cc1cc(NC(=O)CSc2nc3cc(C(=O)NCCCOC(C)C)ccc3c(=O)n2Cc2ccco2)no1 | -13% | -15% | 7.1µM* | -84* | -9%
Cc1cccc(C(=O)Nc2ccc3c(c2)ncn3C)c1 | -11% | 32% | 45% | -13 | 1%
Cn1ccnc1C1CCCCN1C(=O)CN1Cc2ccccc2OC(c2ccccc2F)C1 (stereo unspecified) | . | -3% | . | . | .
O=C(Nc1ccccc1)N1CC[C@@]2(CCCN(C(=O)c3ccncc3)C2)C1 | . | -10% | . | . | .
Cc1c(O)c2c3c(cccc3c1O)C(=O)N(c1ccccc1)C2=O | -27% | 22µM* | ? | ? | ?
O=C1C2CCc3ccccc3C2N1c1ccccc1 (stereo unspecified) | -27% | -8% | 9% | 26 | 1%
Cc1ccccc1NS(=O)(=O)c1ccc(C(=O)N2CCN(c3ccccn3)CC2)cc1 | 9% | -20% | ? | -31 | -2%
COc1ccc(-c2nc(NC(C)=O)sc2-c2ccccc2)cc1 | 46% | -6% | 10µM* | -4 | 0%
COc1ccc(Oc2ccc(/C=C/C(=O)c3cccc(OC)c3)cc2[N+](=O)[O-])cc1 | -41% | 32µM* | ? | ? | -14%
Cc1cc(-n2c(SCc3ccccc3F)nc3[nH]ncc3c2=O)ccc1Cl | . | -18% | . | -64* | 8%
CC(=O)c1c(N2CCCC2)[nH]c(-c2ccccc2)nc1=S | -24% | -13% | 22µM* | -23 | 1%
COc1ccc(C(=O)Nc2cc3c4c(c2)CC(=O)N4CCC3)c(OC)c1 | 84% | 80% | 4µM* | . | -6%
COC(=O)c1c(NC(=O)COC(=O)c2ccc(C)s2)sc2c1CCCCC2 | -30% | 22% | -18% | 2 | -2%
COc1ccc(CN(C(=O)CSc2nnc(-c3ccc(F)cc3)o2)c2ccc(F)cc2)cc1 | -14% | -8% | ? | -18 | -14%
CN(C)c1oc(-c2ccccc2Cl)nc1C#N | -8% | 14% | 25µM* | -29 | 0%
Cc1ccc(S(=O)(=O)CC2CSc3nc4ccccc4n32)cc1 (stereo unspecified) | ? | ? | ? | -72* | -3%
COc1ccc(C(=O)NCc2ccccc2)cc1S(=O)(=O)N1CCCc2ccccc21 | -21% | 47% | 11µM* | -27 | -1%
O=C(NC12CC3CC(CC(C3)C1)C2)N1CCN(c2nc(-c3ccccc3)cs2)CC1 | -9% | 25µM* | -24% | -17 | 1%
COc1ccc(OC)c(-c2c3cc(O)c(=O)cc-3oc3cc(O)c(O)cc23)c1 | 28µM* | -26% | -12% | . | -4%
Oc1cc2c(cc1C(c1ccc(Br)cc1)N1CCCC1)OCO2 (stereo unspecified) | -31% | ? | -26% | -3 | -4%
SMILES | AmpC no deterg | FMDV inh | HCV inhibitor | HCMV antiviral | AmpC detergent
Cc1ccc(NC(=O)Cc2n[nH]c(=O)c3ccccc23)cc1S(=O)(=O)N1CCCCCC1 | -36% | -14% | 10µM* | -69* | 7%
CCOc1ccc(NC(=O)c2ccc(F)c(S(=O)(=O)N(Cc3ccc(C(=O)OC)cc3)Cc3ccc(OC)c(OC)c3)c2)cc1 | . | -10% | . | -9 | 6%
CN(C)c1ccc(N=Nc2ccccc2C(=O)OCC(=O)Nc2ccccc2C(F)(F)F)cc1 | -19% | -2% | 0% | -75* | -9%
Cc1cc(N2CCN(C(=O)c3ccco3)CC2)n2nc(C)c(-c3ccccc3)c2n1 | 108% | ? | 3.5µM*! | -22 | -7%
CC1CN(C(=O)CCC(=O)N2CCN(c3ccccn3)CC2)c2ccccc2O1 (stereo unspecified) | 4% | -25% | 11% | 16 | -9%
O=C(/C=C/c1ccc(-c2cccc([N+](=O)[O-])c2)o1)N1CCOCC1 | 31% | 63% | ? | -61* | 3%
C[C@@H]1CN([C@H](C)CO)C(=O)CCCn2cc(nn2)CO[C@H]1CN(C)S(=O)(=O)c1cn(C)cn1 | . | . | . | 21 | .
Cc1ccc(NC(=O)C(=O)NCCCN2CCOCC2)cc1C | . | -20% | . | 31 | 5%
COC(=O)[C@]1(C#N)[C@H](Cc2ccccc2)C(=O)N(Cc2ccc(Cl)cc2)[C@@H]1c1ccc(OC)cc1 | . | . | . | -10 | .
O=[N+]([O-])c1ccc(N/N=C2\CC3CC=CC23)cc1 (stereo unspecified) | -43% | 40% | 22µM* | -13 | 3%
COc1cc(/C=N/NC(=O)c2cc(-c3ccccc3)nc3ccccc23)ccc1O | 0% | 2% | -9% | -67* | 8%
Oc1ccc(/C=N/Nc2nc(N3CCCCCC3)nc(N3CCCCCC3)n2)c(O)c1 | -32% | ? | ? | -89* | 1%
COc1ccccc1N(CC(=O)NC1CCCC1)S(=O)(=O)c1ccc(C)cc1 | 29% | 3% | -9% | -17 | -1%
CCOC(=O)c1cnc2c(OC)cccc2c1NCc1cccnc1 | -12% | ? | -18% | -62* | -9%
O=C(C1=NNCC1c1ccccc1)C1CO1 (stereo unspecified) | -14% | -25% | 11% | -69* | -1%
CC(=O)C1=C(O)C(=O)N(c2ccc(Br)cn2)C1c1cccc([N+](=O)[O-])c1 (stereo unspecified) | -41% | -21% | 12% | -105* | 0%
Cc1ccccc1OCC(=O)NCC(c1cccs1)N1CCOCC1 (stereo unspecified) | 35% | ? | ? | -22 | -20%
O=C(Nc1cc2c3c(c1)CC(=O)N3CCC2)c1ccc(F)cc1 | -26% | 2% | 4% | 29 | -5%
O=C1CN(C(=O)COc2cccc(F)c2)c2ccccc2N1 | -27% | . | 11% | ? | -4%
O=c1c2ccccc2[nH]c(=S)n1Cc1ccccc1 | -22% | 23% | -4% | -13 | -17%
C[C@H](CO)N1C[C@H](C)[C@@H](CN(C)S(=O)(=O)c2cccs2)Oc2ccc(NC(=O)Cn3cnnn3)cc2C1=O | 19% | -10% | 13% | -20 | .
O=C(/C=C/c1cccs1)Nc1nc(-c2ccccc2)cs1 | -27% | -47% | 22µM* | -15 | -6%
